About 83,000 compounds went through this panel and 20% of them were active in at least one assay; those are over-represented in the sample as a whole.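 For each line, cells grew in 96-well plates with the test compound present at a single concentration for 48 hours.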 Values without a mark were called inactive. Active and inactive are the calls of the source. How the source made its calls: active means growth percent below 10; inactive means the rest.

Consider 19 molecules from PubChem BioAssay (NCI).

Assay in all cases: NCI-60 one-dose screen, 48 h (100 = growth as untreated, 0 = no growth, -100 = all killed)
Holding throughout (settings): 10 µM unless noted

Experiment [1] relates to HCT-15 colon.
For experiment [2], the system named is SNB-75 CNS.
Experiment [3] deals with SNB-19 CNS.
Experiment [4] deals with U251 CNS.
Experiment [5] relates to PC-3 prostate.
Experiment [6] deals with SK-MEL-5 melanoma.
Experiment [7] relates to UACC-62 melanoma.
Experiment [8] deals with LOX IMVI melanoma.
Experiment [9] has as its system SK-MEL-28 melanoma.

`COC(=O)[C@@H](Cc1c[nH]c2ccccc12)NC(=O)[C@H](Cc1ccccc1)NCc1ccncc1`: the growth in experiment [1] was 110%; in experiment [2], 93%; in experiment [3] it was 93.3%; in experiment [4], 92.7%; in [5], 78.5%; in experiment [6], 102%. The growth in [7] is 95.3%; in experiment [8], 95%; in experiment [9], 122%.
Take `O=C1C(Nc2ccc(Br)cc2)=C(I)C(=O)c2ncccc21`: the growth in experiment [1] is 6.76% (active); in experiment [2], 26.4%; in experiment [3], 68.3%; in experiment [4], 32%; in experiment [5] it was 39.3%; in [6], -17.7% (active). Also, the growth in [7] was 9.48% (active); in [8], -3% (active); in [9] it was 63.7%.
In the case of `CN(C)CCOc1nc2c3cc([N+](=O)[O-])ccc3nn2c2ccccc12`, the growth was 25.9% in [1]; 77.1% in [2]; 19.5% in experiment [3]; 21% in [4]; 47.1% in [5]; 45.6% in experiment [6]. For the same molecule, the figures for the growth in experiment [7], in experiment [8] and in experiment [9] were 41.8%, 20.2% and 93.7%, respectively.
In the case of `COc1ccc(-c2nc(SCCC(C)C)nc(N/N=C(/C)c3ccc(N)cc3)c2C#N)cc1`, the growth in experiment [1] is 97.6%; in [2] it was 81.4%; in experiment [3], 81.6%; in experiment [4], 90.3%; in [5] it was 96.5%; in [6], 99.5%. In addition, the growth in experiment [7] was 87.5%; in [8], 91.6%; in experiment [9], 121%.
Consider `C#CCOc1ccc(C2=NN(CCCC)C3N=C(Cl)c4ncn(CCCC)c4N23)cc1OCC#C` (stereo not given), for which the growth in [1] was 88.9%; in [2] it was 83.3%; in [3], 94.6%; in [4], 79.6%; in [5], 63.6%; in experiment [6], 89.7%. Further, the growth in experiment [7] was 69.6%; in [8], 85.8%; in experiment [9], 93.6%.
With `O=C(Nc1ncc(Cc2ccccc2Cl)s1)c1ccc2c(c1)OCCO2`, the growth in experiment [1] is 10.4%; in [2], 3.37% (active); in experiment [3] it was 36%; in [4], 14.7%; in [5], 23.4%; in experiment [6], -25.1% (active). The figures for the growth in [7] and in experiment [8] were 27.9% and 23.6%, respectively.
In the case of `CCCN1C2CCC1/C(=C\c1ccc(OC)cc1)C(=O)/C2=C/c1ccc(OC)cc1`, the growth is 71.1% in experiment [1]; 84.9% in experiment [2]; 86.7% in [3]; 70.3% in experiment [4]; 64% in experiment [5]; 64.1% in [6]. Moreover, the growth was 49.7% in [7] and 74.8% in experiment [8].
`O=C(Oc1ccccc1)c1cc(O)c(O)c(O)c1`: the growth in experiment [1] was 39.8%; in experiment [2] it was 79.5%; in experiment [3] it was 65.2%; in experiment [4] it was 54.8%; in experiment [5], 70.4%; in [6] it was 58.4%. The growth is 31.3% in experiment [7] and 59.3% in [8].
As to `CC(C)=CCC[C@](C)(O)C1CC[C@]2(C)[C@@H]1CC[C@@H]1[C@@]3(C)CC/C(=N\OCCC#N)C(C)(C)[C@@H]3CC[C@]12C` (stereo not given in full), the growth in experiment [1] was 83.4%; in experiment [2], 77.8%; in [3], 92.4%; in experiment [4], 90.3%; in [5] it was 62.3%; in experiment [6], 85.8%. The values for the growth in experiment [7], in [8] and in experiment [9] were 68.9%, 89.2% and 94.1%, respectively.
Turning to `CCCNNC(=O)c1ccc(CNC(=O)/C=C/c2ccccc2)cc1`, the growth was 50.4% [2.5 µM] in experiment [1]; 71.7% [2.5 µM] in experiment [2]; 54.5% [2.5 µM] in experiment [3]; 37.7% [2.5 µM] in [4]; 43% [2.5 µM] in experiment [5]; 28.8% [2.5 µM] in [6]. Besides, the growth in [7] is 7.16% [2.5 µM] (active); in experiment [8], 21.6% [2.5 µM]; in experiment [9], 36% [2.5 µM].
In the case of `C=C1C(=O)O[C@H]2[C@H]1CC/C(COC(=O)NCc1ccc(Cn3c(=O)sn(CCCC)c3=O)cc1)=C\CC[C@@]1(C)O[C@@H]21`, the growth in [1] was 24.4%; in experiment [2], 82.7%; in experiment [3], 100%; in experiment [4] it was 60.4%; in experiment [5], 59.9%; in [6], 96.3%. In addition, the growth in experiment [7] is 53.3%; in experiment [8], 26.8%; in experiment [9], 55.5%.
Take `CC1(C)CCC[C@]23C(=O)O[C@](O)(C(=O)C4=C[C@@](C)(/C=C/CCCc5ccc6ccc7cccc8ccc5c6c78)CC[C@@]42O)[C@@H]13`: the growth is -69.3% (active) in experiment [1]; -78.8% (active) in [2]; -95.5% (active) in experiment [3]; -85.5% (active) in experiment [4]; -48.8% (active) in experiment [5]; -96.3% (active) in experiment [6]. Further, the growth in experiment [7] is -75.5% (active); in [8] it was -85.5% (active).
In the case of `CNC1=C(Br)C(=O)c2c(C(=O)OC)c(C)nc(C)c2C1=O`, the growth in [1] was 36.8%; in experiment [2] it was 139%; in experiment [3], 82.9%; in experiment [4], 71.1%; in [5], 48.9%; in experiment [6], -90.9% (active). For the same molecule, the growth in experiment [7] was 1.42% (active); in [8], 35.3%; in experiment [9], 91.3%.
With `CCOC(=O)C1=CCC(n2cc(F)c(=O)[nH]c2=O)O1` (stereo not given), the growth is 104% in [1]; 121% in experiment [2]; 108% in [3]; 95.6% in [4]; 102% in experiment [5]; 104% in experiment [6]. The growth in [7] was 108%; in [8] it was 94.7%; in [9] it was 114%.
Turning to `O=C1CCc2c(sc3[nH]c(=S)n(-c4cc(C(F)(F)F)cc(C(F)(F)F)c4)c(=O)c23)C1`, the growth in experiment [1] was -42.9% (active); in experiment [2], -8.04% (active); in experiment [3], 15.1%; in experiment [4] it was -22.4% (active); in experiment [5], -38.4% (active); in experiment [6], -88.9% (active). The growth is -12.9% (active) in experiment [7], 1.59% (active) in experiment [8] and -16.8% (active) in experiment [9].
On to `Clc1ccc(C2=Nn3c(nnc3-c3cc(Cl)cc(Cl)c3Cl)SC2)cc1`, for which the growth in experiment [1] is 32.3%; in experiment [2], 31.7%; in [3], 32.8%; in [4] it was 20.9%; in [5] it was 20.2%; in experiment [6], 0.698% (active). For the same molecule, the results for the growth in experiment [7], in [8] and in experiment [9] were 31.9%, 39.8% and 62.1%, respectively.
On to `Cc1[nH]c(C(=O)Nc2ccccc2OC2CCNC2)c(Cl)c1Cl` (stereo not given), for which the growth is 77.7% in experiment [1]; 65.2% in [2]; 85.3% in [3]; 64.4% in experiment [4]; 80.2% in [5]; 85.8% in [6]. Also, the figures for the growth in experiment [7] and in experiment [8] were 68.1% and 30.7%, respectively.
`CN(C)c1ccc(/C=C/C2=[N+](C)c3ccccc3C2(C)C)cc1`: the growth in experiment [1] was 39.5%; in experiment [2], 36.3%; in [3] it was 13.2%; in experiment [4] it was 19.2%; in experiment [5], 4.64% (active); in [6], -4.87% (active). The growth was 9.39% (active) in experiment [7], 15.2% in [8] and 35.4% in [9].
Take `O=C(Nc1ccc(Oc2cccc(F)c2)c(Cl)c1)c1cnccn1`: the growth is 31.2% in [1]; 0.855% (active) in experiment [2]; 40.4% in [3]; 25.7% in experiment [4]; 16.7% in [5]; 9.61% (active) in experiment [6]. The values for the growth in experiment [7] and in [8] were 33.5% and 43.9%, respectively.
